According to PubChem BioAssay:
Measured potencies and affinities stand elsewhere. The source made the active and inactive calls.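 Rule for the calls: active = a dose-response fit showing signal loss, with half-maximal concentration no higher than twice the top tested dose; inconclusive = flat fit between 30% and 70% signal loss, or poor fit; inactive = the rest.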

Experiment: viability loss in HepG2 hepatoma cells – cell-based, cherry-picks, set 2, cytotoxicity control, dose response (AID 687002)
Details: ATP luminescence (CellTiter-Glo), 48 h; series mostly up to 26 µM

Row | Structure (SMILES) | outcome
1 | Cc1cc(C(=O)Nc2ccc3c(c2)C(=O)N(C)[C@H]2CC[C@@H](CC(=O)N[C@@H](C)c4ccccc4)O[C@H]2CO3)no1 | inactive
2 | C[C@@H]1CN([C@@H](C)CO)C(=O)Cc2cc(NC(=O)Nc3cccc4ccccc34)ccc2O[C@@H]1CN(C)Cc1ccc(C(=O)O)cc1 | inactive
3 | CO[C@@H]1CN(C)C(=O)c2cc(NC(=O)Nc3cccc(F)c3)ccc2OC[C@H](C)N(C)C[C@@H]1C | inactive
4 | COCCNC(=O)C[C@@H]1C[C@H]2c3cc(NC(=O)C4CCC4)ccc3O[C@H]2[C@@H](CO)O1 | inactive
5 | O=C(NC[C@H]1[C@@H](c2ccccc2)[C@@H](CO)N1C(=O)C1CCC1)NC1CCCC1 | inactive
6 | CCc1ccc(NC(=O)C2NC(=O)CC2c2ccccc2)cc1 (stereo not given) | inactive
7 | C[C@H]1CN([C@@H](C)CO)C(=O)Cc2cc(NC(=O)C3CC3)ccc2O[C@H]1CN(C)Cc1ccc(-c2ccccc2)cc1 | inactive
8 | CN1[C@@H]2c3ccc(-c4cccnc4)c(=O)n3C[C@@H]2[C@@H](CO)[C@@H]1C(=O)N1CCc2ccccc2C1 | inactive
9 | Cc1noc(C)c1NC(=O)N(C)C[C@H]1Oc2ccc(NS(=O)(=O)c3cn(C)cn3)cc2CC(=O)N([C@H](C)CO)C[C@H]1C | inactive
10 | COc1ccccc1-c1ccc2c(c1)O[C@@H](CN(C)C(=O)c1cccnc1)[C@H](C)CN([C@@H](C)CO)S2(=O)=O | inactive
11 | C[C@@H]1CN([C@@H](C)CO)C(=O)c2cc(NC(=O)Nc3ccc4c(c3)OCO4)ccc2O[C@H]1CN(C)Cc1ccc(Oc2ccccc2)cc1 | inactive
12 | COc1ccc(NC(=O)N(C)C[C@H]2OCCCC[C@H](C)Oc3ccc(NC(=O)C4CCCCC4)cc3C(=O)N([C@@H](C)CO)C[C@@H]2C)cc1 | inactive
13 | C[C@@H]1CN([C@H](C)CO)C(=O)c2cc(NS(=O)(=O)c3ccc(Cl)cc3)ccc2O[C@H]1CN(C)S(=O)(=O)c1ccc(F)cc1 | inactive
14 | COc1ccc(-n2ncc3c(SCC(=O)NNC(C)=O)ncnc32)cc1 | inactive
15 | Cc1noc(C)c1NC(=O)Nc1ccc2c(c1)C(=O)N([C@H](C)CO)C[C@@H](C)[C@H](CN(C)S(C)(=O)=O)OCCCC[C@@H](C)O2 | inactive
16 | CO[C@H]1CN(C)C(=O)c2cc(NC(=O)C3CCOCC3)ccc2OC[C@@H](C)NC[C@H]1C | inactive
17 | C[C@@H]1CCCCO[C@H](CN(C)C(=O)Nc2ccc(F)cc2)[C@H](C)CN([C@@H](C)CO)C(=O)c2cc(NS(=O)(=O)c3ccc(Cl)cc3)ccc2O1 | inactive
18 | CCS(=O)(=O)N1CCCCN2[C@H](CO)[C@@H](c3ccc(-c4ccc(C#N)cc4)cc3)[C@@H]2C1 | inactive
19 | O=C(CN(c1ccc(F)cc1)S(=O)(=O)c1ccccc1)NC1CCCCCC1 | inactive
20 | CCC(C)(C(=O)Nc1cccc(C)c1)N1CCC1=O (stereo not given) | inactive

Row | Structure (SMILES) | outcome
21 | CCCCN1CCCCC1C(=O)Nc1c(C)cccc1C (stereo not given) | inactive
22 | CCS(=O)(=O)NCC[C@H]1CC[C@H](NS(=O)(=O)c2cccc(F)c2)[C@H](CO)O1 | inactive
23 | C[C@H](CO)N1C[C@H](C)[C@@H](CN(C)S(=O)(=O)c2ccc(Cl)cc2)Oc2c(NS(=O)(=O)c3ccc(F)cc3)cccc2C1=O | inactive
24 | COc1ccccc1-c1ccc([C@H]2[C@@H](C#N)N(C(=O)C3CC3)[C@@H]2CO)cc1 | inactive
25 | Cc1ccc(S(=O)(=O)N2C[C@@H](O)COC[C@@H]3O[C@H](CC(=O)NCc4ccc5c(c4)OCO5)CC[C@H]32)cc1 | inactive
26 | C[C@@H]1CCCCO[C@H](CN(C)C(=O)c2ccncc2)[C@H](C)CN([C@H](C)CO)C(=O)c2cc(NC(=O)CCC(F)(F)F)ccc2O1 | inactive
27 | C[C@H](CO)N1C[C@H](C)[C@@H](CN(C)S(C)(=O)=O)Oc2cc(C#Cc3ccccc3)ccc2S1(=O)=O | inactive
28 | C[C@H]1CN([C@@H](C)CO)C(=O)c2cc(NC(=O)Nc3cccc4ccccc34)ccc2O[C@@H]1CN(C)C(=O)Nc1ccc(C(F)(F)F)cc1 | inactive
29 | CO[C@H]1CN(C)C(=O)c2cc(NC(=O)c3ccc4c(c3)OCO4)ccc2OC[C@@H](C)N(CC2CC2)C[C@H]1C | inactive
30 | COc1ccc(NC(=O)N(C)C[C@@H]2OCCCC[C@H](C)Oc3ccc(NC(=O)Nc4ccc5c(c4)OCO5)cc3C(=O)N([C@H](C)CO)C[C@@H]2C)cc1 | inactive
31 | CNC(=O)C[C@H]1CC[C@H]2[C@H](COc3ccc(NC(=O)c4cc(C)on4)cc3C(=O)N2C)O1 | inactive
32 | Cc1ccc(S(=O)(=O)N(C)C[C@@H]2Oc3ncc(Br)cc3C(=O)N([C@@H](C)CO)C[C@H]2C)cc1 | inactive
33 | O=C(C[C@H]1CC[C@H]2[C@@H](COC[C@@H](O)CN2S(=O)(=O)c2ccc(Oc3ccccc3)cc2)O1)NC1CCC1 | inactive
34 | O=C(C[C@@H]1CC[C@H]2[C@@H](COC[C@H](O)CN2Cc2ccccc2F)O1)NC1CCC1 | inactive
35 | C[C@H]1CCCCO[C@H](CN(C)C(=O)c2ccncc2)[C@@H](C)CN([C@@H](C)CO)C(=O)c2cc(NC(=O)Cc3ccccc3)ccc2O1 | inactive
36 | COc1ccc(C2CC(c3cccs3)=NN2C(=O)c2ccc(Br)o2)cc1 (stereo not given) | inactive
37 | COCC#Cc1cnc2c(c1)C(=O)N([C@H](C)CO)C[C@@H](C)[C@@H](CN(C)C(=O)Nc1ccc(OC)cc1)O2 | inactive
38 | COc1ccc(CN(C)C[C@@H]2OCCCC[C@H](C)Oc3ccc(N(C)C)cc3C(=O)N([C@H](C)CO)C[C@@H]2C)cc1 | inactive
39 | COc1cccc(S(=O)(=O)N(C)C[C@H]2OCc3cnnn3CCCC(=O)N([C@H](C)CO)C[C@H]2C)c1 | inactive
40 | O=C(C[C@H]1CC[C@H](NC(=O)Nc2ccc(C(F)(F)F)cc2)[C@H](CO)O1)NCc1cccc(F)c1 | inactive
